From the supplement of paper PMC8975748
Where a name gives a salt, the structure may show the parent alone.

What follows are compounds tested on Saccharomyces cerevisiae BY4741 SeMeCo community (assay: z-score of subpopulation abundance vs DMSO median, subpopulation auxotrophic for HUM; higher = larger share of this subpopulation than in DMSO controls). Conditions: 10 µM; 24 h; SM minimal medium; subpopulation (auxotrophy): HUM.
Description: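 Fluorescent four-plasmid SeMeCo (self-establishing metabolically cooperating S. cerevisiae BY4741 community; plasmids pH-mRuby2, pL-mWasabi, pU-eCFP, pM-TagRFP657) was grown 24 h in minimal SM medium with each Selleck FDA-approved drug at 10 µM in 384-well plates. Cells were fixed and imaged by high-content confocal microscopy. For each auxotrophic subpopulation (and the prototroph), a z-score gives the deviation from the DMSO vehicle-control population median.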
`C[C@H]1O[C@H](O[C@H]2[C@H](O)[C@@H](O)[C@@H](O)[C@H](O)[C@@H]2O)[C@@H](N)C[C@@H]1NC(=N)C(=O)O` [Kasugamycin hydrochloride] was tested, and the “z-score of subpopulation abundance” value was -0.14.
`CN1[C@@H]2C[C@@H](OC(=O)[C@H](CO)c3ccccc3)C[C@H]1[C@@H]1O[C@@H]12` [Scopolamine HBr] was tested, and the “z-score of subpopulation abundance” value was -0.97.
With `Nc1ccncc1` [4-Aminopyridine] the “z-score of subpopulation abundance” value was -0.37.
`C[N+]1(C)[C@@H]2C[C@@H](OC(=O)[C@H](CO)c3ccccc3)C[C@H]1[C@@H]1O[C@@H]12` [Methscopolamine] was tested, and the “z-score of subpopulation abundance” value was 0.63.
`CN1C(=O)COc2c(C(=O)NC3CN4CCC3CC4)cc(Cl)cc21` (stereo not given) [Azasetron HCl] was tested, and the “z-score of subpopulation abundance” value was 0.35.
With `CNC1CC(N)C(O)C(OC2OC(CO)C(O)C3OC4(OC(C(N)CO)C(O)C(O)C4O)OC23)C1O` (stereo not given) [Hygromycin B] the “z-score of subpopulation abundance” value was -0.41.
With `CCCN1C[C@H](CSC)C[C@@H]2c3cccc4[nH]cc(c34)C[C@H]21` [Pergolide Mesylate] the “z-score of subpopulation abundance” value was -0.74.
With `Cn1cc(C2=C(c3cn(C4CCN(Cc5ccccn5)CC4)c4ccccc34)C(=O)NC2=O)c2ccccc21` the “z-score of subpopulation abundance” value was -0.32.
With `CCC1=C[C@H]2CN3CCc4c([nH]c5ccccc45)[C@](C(=O)OC)(C2)[C@H]13` [Catharanthine] the “z-score of subpopulation abundance” value was 0.29.
With `C[CH2][Hg][S]c1ccccc1C(=O)[O-].[Na+]` [Thimerosal] the “z-score of subpopulation abundance” value was 14.9.
In the case of `CC[C@@H](C(N)=O)N1CCCC1=O` [Levetiracetam], the “z-score of subpopulation abundance” value is reported as -0.12.
`Cc1cc(O)ccc1Cl` [Chlorocresol] was tested, and the “z-score of subpopulation abundance” value was -0.26.
In the case of `CN1[C@@H]2C[C@@H](OC(=O)[C@H](CO)c3ccccc3)C[C@H]1[C@@H]1O[C@@H]12` [Scopolamine HBr trihydrate], the “z-score of subpopulation abundance” value is reported as -0.05.
For `CN[C@@H]1[C@@H](O)[C@@H](O[C@@H]2[C@@H](O)[C@H](O[C@H]3O[C@H](CN)CC[C@H]3N)[C@@H](N)C[C@H]2N)OC[C@]1(C)O.CN[C@@H]1[C@@H](O)[C@@H](O[C@@H]2[C@@H](O)[C@H](O[C@H]3O[C@H]([C@@H](C)N)CC[C@H]3N)[C@@H](N)C[C@H]2N)OC[C@]1(C)O.CN[C@@H]1[C@@H](O)[C@@H](O[C@@H]2[C@@H](O)[C@H](O[C@H]3O[C@H]([C@@H](C)NC)CC[C@H]3N)[C@@H](N)C[C@H]2N)OC[C@]1(C)O` [Gentamicin Sulfate], the “z-score of subpopulation abundance” value was -0.69.
For `CN1[C@@H]2CC[C@H]1C[C@@H](OC(=O)[C@H](CO)c1ccccc1)C2` [Hyoscyamine], the “z-score of subpopulation abundance” value was -0.99.
In the case of `CCN(C)C(=O)Oc1cccc([C@H](C)N(C)C)c1` [Rivastigmine], the “z-score of subpopulation abundance” value is reported as 0.66.
For `C=CCN1C[C@H](C(=O)N(CCCN(C)C)C(=O)NCC)C[C@@H]2c3cccc4[nH]cc(c34)C[C@H]21` [Cabergoline], the “z-score of subpopulation abundance” value was -0.37.
In the case of `C=C[C@H]1CN2CC[C@H]1C[C@H]2[C@H](O)c1ccnc2ccccc12` [Cinchonidine], the “z-score of subpopulation abundance” value is reported as 0.48.
In the case of `COc1ccc2[nH]cc(CCN)c2c1` [5-Methoxytryptamine], the “z-score of subpopulation abundance” value is reported as 0.46.
`Oc1cccc2cccnc12` [8-Hydroxyquinoline] was tested, and the “z-score of subpopulation abundance” value was -0.54.
With `NC(=O)CN1CCCC1=O` [Piracetam] the “z-score of subpopulation abundance” value was 1.72.
`O=c1[nH]c2ccccc2n1CCCN1CCC(n2c(=O)[nH]c3cc(Cl)ccc32)CC1` [Domperidone] was tested, and the “z-score of subpopulation abundance” value was 0.44.
In the case of `CC[N+](C)(CC)CCOC(=O)C(O)(c1ccccc1)c1ccccc1` [Methylbenactyzine Bromide], the “z-score of subpopulation abundance” value is reported as -0.8.
In the case of `CN(C)C(=O)Oc1cccc([N+](C)(C)C)c1` [Neostigmine Bromide], the “z-score of subpopulation abundance” value is reported as -0.37.
In the case of `CN(C)[C@@H]1C(=O)C(C(N)=O)=C(O)[C@@]2(O)C(=O)C3=C(O)c4c(O)cccc4[C@@](C)(O)[C@H]3C[C@@H]12` [Tetracycline HCl], the “z-score of subpopulation abundance” value is reported as 0.07.
`NCC(O)c1ccc(O)cc1` (racemic) [(+,-)-Octopamine HCl] was tested, and the “z-score of subpopulation abundance” value was -0.21.
For `C=C(C)[C@H]1Cc2c(ccc3c2O[C@@H]2COc4cc(OC)c(OC)cc4[C@@H]2C3=O)O1` [Rotenone (Barbasco)], the “z-score of subpopulation abundance” value was 0.94.
In the case of `CCN(C)C(=O)Oc1cccc([C@H](C)N(C)C)c1` [Rivastigmine Tartrate], the “z-score of subpopulation abundance” value is reported as -0.85.
With `CC1(C)SC2C(N)C(=O)N2C1C(=O)O` (stereo not given) [6-Aminopenicillanic acid] the “z-score of subpopulation abundance” value was 0.65.
`CC(NC(C)(C)C)C(=O)c1cccc(Cl)c1` (stereo not given) [Amfebutamone (Bupropion) HCl] was tested, and the “z-score of subpopulation abundance” value was -0.74.
In the case of `CCN(CC)CCOC(=O)C(O)(c1ccccc1)c1ccccc1` [Benactyzine hydrochloride], the “z-score of subpopulation abundance” value is reported as 0.98.
For `C#C[C@]1(O)C=C[C@H]2[C@@H]3CCC4=CC(=O)CC[C@@H]4[C@H]3CC[C@@]21CC` [Gestodene], the “z-score of subpopulation abundance” value was -0.17.
`C[N+]12CCC(CC1)C(OC(=O)C(O)(c1ccccc1)c1ccccc1)C2` (stereo not given) [Clidinium Bromide] was tested, and the “z-score of subpopulation abundance” value was -0.01.
For `COC(=O)C1=CCCN(C)C1` [Arecoline HBr], the “z-score of subpopulation abundance” value was -0.03.
For `C=CC[C@]1(O)CC[C@H]2[C@@H]3CCC4=CC(=O)CCC4=C3C=C[C@@]21C` [Altrenogest], the “z-score of subpopulation abundance” value was -0.44.
In the case of `COc1ccc(C(CN(C)C)C2(O)CCCCC2)cc1` (stereo not given) [Venlafaxine], the “z-score of subpopulation abundance” value is reported as 0.51.
`CC[C@H]1[C@@H]2C[C@H]3[C@@H]4N(C)c5ccccc5[C@]45C[C@@H]([C@@H]2[C@H]5O)N3[C@@H]1O` [Ajmaline] was tested, and the “z-score of subpopulation abundance” value was -0.48.
For `CCN1CC2(OC(=O)c3ccccc3NC(C)=O)CCC(OC)C34C1C(CC23)C1(O)CC(OC)C2CC4C1(O)C2OC` (stereo not given) [Lappaconitine], the “z-score of subpopulation abundance” value was 0.34.
With `CN(C)[C@@H]1C(=O)C(C(N)=O)=C(O)[C@@]2(O)C(=O)C3=C(O)c4c(O)ccc(Cl)c4[C@@](C)(O)[C@H]3C[C@@H]12` [Chlortetracycline HCl] the “z-score of subpopulation abundance” value was 0.05.
`CN[C@@H]1[C@@H](O)[C@@H](O[C@@H]2[C@@H](O)[C@H](O[C@H]3O[C@H]([C@@H](C)O)[C@@H](O)[C@H](O)[C@H]3N)[C@@H](N)C[C@H]2N)OC[C@]1(C)O` [Geneticin (G418 Sulfate)] was tested, and the “z-score of subpopulation abundance” value was -0.88.
